Reference: PubChem BioAssay AID1851 (National Center for Advancing Translational Sciences (NCATS), 2009)
In all, about 16,000 compounds went through this assay and about 5,100 (32%) were called active. Not shown: some 25% with an inconclusive outcome. Calls come from the whole dose curve; as a rule, active = well fitted curve in the direction sought with a large enough effect; inconclusive = small, poorly fitted or top-dose-only effect, or effect the other way; inactive = no such curve, though single readings can be large or run the other way. The list shows a part of the results.

Biological target: Cytochrome P450 3A4 (Homo sapiens) (UniProt P08684)
Sequence (P08684 whole entry, looked up): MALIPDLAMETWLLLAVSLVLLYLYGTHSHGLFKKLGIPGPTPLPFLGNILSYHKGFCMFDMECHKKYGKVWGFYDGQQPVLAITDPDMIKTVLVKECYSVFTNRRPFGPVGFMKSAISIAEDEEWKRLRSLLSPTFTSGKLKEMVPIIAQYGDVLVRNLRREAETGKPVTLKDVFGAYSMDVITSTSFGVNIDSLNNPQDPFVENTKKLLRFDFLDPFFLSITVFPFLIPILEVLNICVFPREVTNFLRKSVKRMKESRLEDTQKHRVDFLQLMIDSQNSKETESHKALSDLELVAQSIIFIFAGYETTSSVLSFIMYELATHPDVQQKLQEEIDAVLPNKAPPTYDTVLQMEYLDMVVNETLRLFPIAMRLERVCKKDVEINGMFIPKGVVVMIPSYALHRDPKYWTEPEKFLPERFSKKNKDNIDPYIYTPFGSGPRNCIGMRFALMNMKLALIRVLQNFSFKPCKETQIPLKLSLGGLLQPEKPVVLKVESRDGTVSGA
Test: Cytochrome panel assay with activity outcomes
Details: recombinant CYP, pro-luciferin dealkylation, luminescence, p450-cyp3a4; series mostly up to 57.1 µM; activity, negative = inhibition: at the top concentration
% is set by controls: 0 for no effect and ±100 for the full control effect.

activity, negative = inhibition, inactive:
C/C=C\C1=C(CO)C(=O)C2O[C@]2(CC=C(C)C)C1=O (stereo partly drawn) -13.4% [at 11.4 µM]
CC(C)(C)c1cc(C(=O)O)c(CN2CCCCC2)o1 -12.5%
O=C(Cc1cccs1)N/N=C/C(Br)=C/c1ccccc1 -21.3%
Cc1ccc(S(=O)(=O)N2CCN(S(C)(=O)=O)C2)cc1 -0.447% [at 11.4 µM]
COc1ccc(C2/C(=C(/O)c3ccccc3)C(=O)C(=O)N2c2ccccn2)c(OC)c1 (stereo not drawn) 1.16% [at 2.29 µM]
CCC(C)[C@H](NC(=O)NC1CCN(Cc2ccccc2)CC1)C(=O)OC (stereo partly drawn) 6.5%
CCn1c(C)nc2cc(S(=O)(=O)C(F)F)ccc21 9.09% [at 11.4 µM]
CC(=O)CC(=O)Nc1ccc2ccccc2c1 -28.5% [at 11.4 µM]
CCOc1ccc2nc(NC(=O)c3ccc(S(=O)(=O)N4CCOCC4)cc3)sc2c1 -15%
COc1ccc(-c2nc3cnc(N4CCOCC4)nc3n(C[C@H]3CCCO3)c2=O)cc1 -3.59%
CC1(C)Oc2cc(N)c([N+](=O)[O-])cc2O1 -22%
O=C(O)c1cccc(OCCO)c1 -12.1% [at 11.4 µM]
CO/N=C\[C@@H](OC)[C@H](C)/C=C\CC(=O)OC -11.6% [at 11.4 µM]
O=C(NCCCN1CCN(Cc2ccccc2)CC1)C1CCN(S(=O)(=O)N2CCCC2)CC1 -24.6%

AC50, active:
O=C(NCCN1CCOCC1)c1nn2c(c1Cl)NC(c1ccccc1)CC2C(F)(F)F (stereo not drawn) 7.08 µM
COc1ccc(C(=O)Nc2cccc(-c3cnc4ccccc4n3)c2)cc1 2.51 µM
O=C(Nc1cccc2ccccc12)c1cn(-c2ccccc2)nc1-c1cccs1 7.94 µM
O=C(CCCn1c(=S)[nH]c2cc3c(cc2c1=O)OCO3)N1CCN(c2ncccn2)CC1 2 µM
O=C1C=C(NCCc2cc(Br)c(O)c(Br)c2)C(=O)c2ncccc21 3.16 µM
CCc1cccc(NC(=O)CN(C)S(=O)(=O)c2cnc[nH]2)c1 2.51 µM
Cc1nc(NS(=O)(=O)c2ccccc2C)c2c3c(sc2n1)CCC3 8.91 µM
O=C(N/C(=C\c1cccs1)C(=O)N1CCCCCC1)c1ccccc1 7.94 µM
NNC(=O)Cc1cccnc1 3.16 µM
O=S(=O)(c1ccccc1)N1CCC[C@@]2(CCN(c3ccccc3)C2)C1 5.01 µM
O=C(O)CCc1nc(-c2ccccc2-n2cccc2)no1 2.51 µM
